Most compounds without a hit are left out; they make up all but 6.6% or so of the library.
KB-3-1 cytotox: KB-3-1 parental cell cytotoxicity; KB-3-1 viability, CellTiter-Glo ATP luminescence, 72 h; Potency, µM (doses to about 46.1 µM), most hits filed as cytotoxic; hit rate 1.4% among 400,000; further: on the % scale 0 is the no-effect control and ±100 the full control effect; nearly all actives have a fitted effect of over 60% in size
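Cells are dispensed, compounds pinned in, plates held at 37 °C for 72 h, then CellTiter-Glo is added and luminescence read after 10 minutes. Cell line: parental KB-3-1 in phenol-red-free DMEM, 10% FBS.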
RGS4 inh: inhibitors of human regulator of G protein signaling 4; hit rate 0.039% among 390,000; Transcreener GDP fluorescence polarization, RGS4-accelerated GTP hydrolysis; Potency, µM (doses to about 114 µM), without a hit: at the top dose activity change, negative = inhibition, most hits filed as inhibitors; P49798; further: on the % scale 0 is the no-effect control and ±100 the full control effect; nearly all actives have a fitted effect of over 75% in size
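MLSMR compounds (23 nl, pin-transferred) preincubated 10 min at room temperature with a 500nM (2x) first reagent, then RGS4 at 900nM (2x) plus Transcreener GDP mix added; fluorescence polarization (620/688 nm) read before and after 90 min at 30 °C.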
MCF10A rerep: induces DNA re-replication in MCF 10a normal breast cells; MCF 10A DNA re-replication, Hoechst nuclear intensity, 48 h; Potency, µM (titrated, usually from 46.1 µM), without a hit: at the highest dose activity, positive = re-replication, usual class: activators; hit rate 2.9% among 350,000; AID 624296; further: % of control where 0% means no effect; nearly all actives have a fitted effect of over 50% in size
SW480 rerep: induces DNA re-replication in SW480 colon adenocarcinoma cells; Potency, µM (titrated, usually from 46.1 µM), for inactives: at the highest dose re-replication activation, usual class: activators; SW480 DNA re-replication, Hoechst DNA content imaging, 48 h; hit rate 1.8% among 340,000; further: % of control where 0% means no effect; nearly all actives have a fitted effect of over 55% in size
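Quantitative HTS format with DMSO vehicle controls; 48 hr drug incubation at 37 C, then 40 min Hoechst staining and scanning imager measurement at 405 nm excitation.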
KB-V1 MDR tox: kills drug-selected multidrug resistant KB-V1 cells; KB-V1 MDR cells viability, CellTiter-Glo, 72 h; Potency, µM (highest dose often 46.1 µM), hits mostly cytotoxic; hit rate 3.4% among 400,000; AID 1347076; further: on the % scale 0 is the no-effect control and ±100 the full control effect; nearly all actives have a fitted effect of over 60% in size
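Compound-treated KB-V1 multidrug-resistant cells, 72 h, 37 degrees C; viability by CellTiter-Glo. Fitted qHTS curves give the values.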
PTAP TSG101 blk: blocks PTAP/TSG101 interaction to inhibit HIV-1 budding | 340,000 tested, under 10 active | Potency, µM (top dose mostly 115 µM), inactives show at the highest dose activity change, negative = inhibition, actives largely listed as inhibitors | Fluorescence polarization, FITC-PTAP peptide / Tsg101 binding | AID 493005 | Q99816; active means well fitted inhibition curve with a large enough effect in the main read-out, with a control signal flat, not every such curve was filed as active; inconclusive means small, poorly fitted or top-dose-only effect, or effect the other way, or a change in a side signal; inactive means no such curve, though single readings can be large or run the other way; further: % of control where 0% means no effect
Target sequence (Q99816 whole entry, looked up): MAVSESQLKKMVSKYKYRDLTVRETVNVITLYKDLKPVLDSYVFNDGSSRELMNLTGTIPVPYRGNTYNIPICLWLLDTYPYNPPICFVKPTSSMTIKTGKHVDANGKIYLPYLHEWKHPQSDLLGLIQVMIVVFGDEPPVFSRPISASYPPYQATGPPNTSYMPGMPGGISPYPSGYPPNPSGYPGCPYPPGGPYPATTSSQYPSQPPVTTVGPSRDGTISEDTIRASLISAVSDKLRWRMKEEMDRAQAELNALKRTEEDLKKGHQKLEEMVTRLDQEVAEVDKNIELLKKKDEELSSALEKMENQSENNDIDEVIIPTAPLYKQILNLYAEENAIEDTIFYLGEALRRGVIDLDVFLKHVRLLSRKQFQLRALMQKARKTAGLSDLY
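Tsg101 binding domain (10 uM final) was mixed with compound and a FITC-labeled PTAP peptide (50 nM final) in HEPES pH 7.5 buffer with NaCl, Tween 20, EDTA and TCEP; fluorescence polarization was read after 20 min at r.t.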
* hit, by the source's call. Unless noted, the call rests on the fitted dose curve; in most records, active means well fitted curve in the direction sought with a large enough effect; inconclusive means small, poorly fitted or top-dose-only effect, or another doubt; inactive means no such curve, though single readings can be large; an effect the other way counts as inactive or inconclusive. Potency means the concentration at half of the fitted maximal effect.

For COc1cc(N(C)C)ccc1/C=C1\C=Cc2ccccc21 the results were KB-3-1 cytotox inactive and KB-V1 MDR tox inactive.
Screening CCC(C)Sc1oc(-c2ccco2)nc1S(=O)(=O)c1ccc(C)cc1 (stereo unspecified) returned KB-3-1 cytotox inconclusive, RGS4 inh -3% and KB-V1 MDR tox inconclusive.
Cc1ccc2c(c1)c(=O)c(S(=O)(=O)c1ccc(C)c(C)c1)cn2CC(=O)Nc1ccccc1 was read as KB-3-1 cytotox inactive, RGS4 inh -18% and KB-V1 MDR tox inactive.
Screening O=C(Nc1ccccc1)c1cccc(S(=O)(=O)NCc2ccco2)c1 returned KB-3-1 cytotox inconclusive, RGS4 inh -2%, MCF10A rerep 5%, SW480 rerep -3%, KB-V1 MDR tox 23µM* and PTAP TSG101 blk -3%.
Screening COc1cc(/C=C2\C=Cc3ccccc32)ccc1N(C)C returned KB-3-1 cytotox inactive and KB-V1 MDR tox inactive.
For CN(Cc1ccccc1)c1nc2c(S(=O)(=O)c3cccc(Cl)c3)nnn2c2ccsc12 the results were KB-3-1 cytotox inactive, RGS4 inh -23% and KB-V1 MDR tox inactive.
`CCN(CC)C(=O)c1[nH]cnc1C(=O)Nc1ccc(OC)cc1` gave KB-3-1 cytotox inconclusive, RGS4 inh -22%, MCF10A rerep -20%, SW480 rerep 1.8µM*, KB-V1 MDR tox inactive and PTAP TSG101 blk 0%.
`CCc1ccccc1NC(=O)CN(C)Cc1nc(N)nc(Nc2ccccc2C)n1` gave KB-3-1 cytotox inactive, RGS4 inh 2%, MCF10A rerep 4%, SW480 rerep 6%, KB-V1 MDR tox 3.3µM* and PTAP TSG101 blk -11%.
`CC(C)[C@H](NC(=O)c1ccccc1F)C(=O)OCCN1C(=O)c2ccccc2C1=O` gave KB-3-1 cytotox inactive, RGS4 inh -38%, MCF10A rerep -1%, SW480 rerep 1%, KB-V1 MDR tox 15µM* and PTAP TSG101 blk -3%.
CC(C)(C)c1ccc(OCC(=O)N/N=C/c2cc(Br)ccc2OC(=O)c2ccco2)cc1 was read as KB-3-1 cytotox inconclusive, RGS4 inh 8%, MCF10A rerep 2%, SW480 rerep 13%, KB-V1 MDR tox 7.3µM* and PTAP TSG101 blk -6%.
`CCOc1ccccc1NC(=O)N1CCC2(CC1)Oc1ccccc1C(=O)N2Cc1ccccc1F` gave RGS4 inh 3%.
Screening CCOC(=O)c1c(C)n(C)c2ccc(OC)c(NC(=O)CN3CCC(C(=O)OCC)CC3)c12 returned KB-3-1 cytotox inactive, RGS4 inh -6%, MCF10A rerep -3%, SW480 rerep -20%, KB-V1 MDR tox inconclusive and PTAP TSG101 blk -2%.
For COc1ccccc1NC(=O)c1sc2ncn(Cc3ccccc3Cl)c(=O)c2c1C the results were KB-3-1 cytotox inactive, RGS4 inh 4% and KB-V1 MDR tox inactive.
For O=C(O)c1ccc(N/N=C/C=C/c2ccccc2)cc1 the results were KB-3-1 cytotox inactive, RGS4 inh -19%, MCF10A rerep 15µM*, SW480 rerep -5%, KB-V1 MDR tox inactive and PTAP TSG101 blk 3%.
For CS(=O)(=O)c1ncc(Cl)c(C(=O)Nc2ccc(N3CCOCC3)cc2)n1 the results were KB-3-1 cytotox inactive, RGS4 inh inconclusive, MCF10A rerep -4%, SW480 rerep 10µM*, KB-V1 MDR tox inactive and PTAP TSG101 blk -9%.
`Cn1cc([N+](=O)[O-])c(C(=O)Nc2cc(Oc3cccnc3)cc([N+](=O)[O-])c2)n1` gave KB-3-1 cytotox inconclusive, RGS4 inh -44%, MCF10A rerep 9.2µM*, SW480 rerep 10µM*, KB-V1 MDR tox inconclusive and PTAP TSG101 blk -7%.

Source: PubChem BioAssay (National Center for Advancing Translational Sciences (NCATS))
